High-throughput results deposited in PubChem BioAssay by National Center for Advancing Translational Sciences (NCATS).
TDP1 inh = qHTS Assay for Inhibitors of Tyrosyl-DNA Phosphodiesterase (TDP1); AID 485290, 2010; 350,000 compounds, 0.28% hits; Potency, µM (top dose mostly 130 µM), for the others: at the highest dose activity change, negative = inhibition, most hits filed as inhibitors; Tyrosyl-DNA phosphodiesterase 1 (Homo sapiens), Q9NUW8; recombinant TDP1, AlphaScreen DNA substrate cleavage; also: % is scaled to controls: 0 for no effect and ±100 for the full control effect; nearly all actives have a fitted effect of over 40% in size
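AlphaScreen read-out: signal falls as enzyme removes the 3' tyrosine-FITC from a 5'-biotinylated DNA oligo (15 nM, 5 min, RT). Enzyme was E. coli-made recombinant Tdp1 at 1 nM, exposed to compound for 15 min beforehand; beads 10 ug/ml, 10 min.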
Sfp inh = qHTS Assay for Inhibitors of Bacillus subtilis Sfp phosphopantetheinyl transferase (PPTase); Potency, µM, without a hit: largest response in the series, negative = inhibition, hits mostly inhibitors; Biochemical Sfp PPTase activity, qHTS; 4'-phosphopantetheinyl transferase ffp (Bacillus subtilis), Q9F4F7; 310,000 compounds, 3.5% hits;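 also: the enzyme is Sfp with the accession as filed and its product quenches rhodamine fluorescence; 0% = enzyme reaction without inhibitor and -100% = no enzyme wells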
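After 15 min at room temperature with compound, 15 nM Sfp received 5 uM rhodamine-CoA plus 12.5 uM BHQ-2-ybbR (50 mM Hepes pH 7.6, 10 mM MgCl2). Rate came from the fluorescence difference over 30 min, ex 525/em 598 nm.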
BAZ2B inh = qHTS Assay for Inhibitors of BAZ2B; Bromodomain adjacent to zinc finger domain protein 2B (Homo sapiens), Q9UIF8; AlphaScreen BAZ2B-H3K14Ac peptide displacement; Potency, µM (titrated, usually from 114 µM), for the others: at the top dose activity change, negative = inhibition, hits mostly inhibitors; 360,000 compounds, 4.4% hits; AID 504333, 2011; also: % is scaled to controls: 0 for no effect and ±100 for the full control effect; nearly all actives have a fitted effect of over 60% in size
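Compounds, titrated to a top concentration of 110 uM, were incubated 30 min at room temperature with preformed BAZ2B/acetyl-K14 H3 peptide complex (50 nM each). Proximity signal was measured by AlphaScreen after 20 min with beads.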
JMJD2A Tudor inh = qHTS Assay for Inhibitors of JMJD2A-Tudor Domain. Lysine-specific demethylase 4A (Homo sapiens), O75164. AlphaScreen JMJD2A-Tudor / H3K4me3 peptide binding. Potency, µM (doses to about 114 µM), without a hit: at the highest dose activity change, negative = inhibition, hits mostly inhibitors. 390,000 compounds, 4.4% hits. AID 504339, 2011; also: % is scaled to controls: 0 for no effect and ±100 for the full control effect; nearly all actives have a fitted effect of over 50% in size
G9a inh = qHTS Assay for Inhibitors of Histone Lysine Methyltransferase G9a. G9a H3K9 monomethylation, AlphaScreen, 2 h. Potency, µM (top dose mostly 102 µM), for the others: top-dose activity, negative = inhibition, most hits filed as inhibitors. 350,000 compounds, 8.8% hits. AID 504332, 2011; also: % is scaled to controls: 0 for no effect and ±100 for the full control effect; nearly all actives have a fitted effect of over 75% in size
Target sequence (Q96KQ7 913-1193 limits assumed): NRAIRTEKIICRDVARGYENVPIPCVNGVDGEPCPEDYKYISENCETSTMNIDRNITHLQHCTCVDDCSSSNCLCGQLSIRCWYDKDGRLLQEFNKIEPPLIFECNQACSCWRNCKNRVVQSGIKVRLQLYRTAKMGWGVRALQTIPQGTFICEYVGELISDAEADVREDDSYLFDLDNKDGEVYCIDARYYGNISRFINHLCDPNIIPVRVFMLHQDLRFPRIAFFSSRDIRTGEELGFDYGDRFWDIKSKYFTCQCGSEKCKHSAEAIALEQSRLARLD
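G9a (20 nM) preincubated 15 min RT with compounds, then 500 nM biotinylated H3K9 peptide and 20 uM SAM added; 2 h RT reaction. Monomethyl-H3K9 product detected by AlphaScreen with anti-H3K9me1 antibody, streptavidin donor and anti-rabbit IgG acceptor beads.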
HP1b binding inh = HTS for Inhibitors of HP1-beta Chromodomain Interactions with Methylated Histone Tails | Chromobox protein homolog 1 (Homo sapiens), P83916 | Potency, µM (doses to about 114 µM), without a hit: top-dose activity change, negative = inhibition, hits mostly inhibitors | AlphaScreen HP1-beta / biotin-H3K9me3 peptide binding | 390,000 compounds, 0.56% hits; also: nearly all actives have a fitted effect of over 70% in size
Target sequence (P83916 whole entry, looked up): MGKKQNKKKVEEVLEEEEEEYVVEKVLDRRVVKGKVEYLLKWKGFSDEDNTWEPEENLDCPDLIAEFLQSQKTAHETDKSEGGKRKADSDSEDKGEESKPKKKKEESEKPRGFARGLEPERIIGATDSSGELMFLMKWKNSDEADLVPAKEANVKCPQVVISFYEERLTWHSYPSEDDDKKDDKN
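HP1-beta protein (50 nM final) preincubated 30 min at room temperature with biotinylated H3(1-18)K9me3 peptide (50 nM) in PBS pH 7.4, 0.01% Tween-20, then compound added for 30 min. AlphaScreen streptavidin donor/nickel chelate acceptor beads (10 ug/mL final), 30 min dark, luminescence read.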
Starred values were filed as active, the others as inactive; u = inconclusive; x = no result given; [ ] = remark or other dose. An excerpt weighted towards active compounds, which were near 12% of everything screened. Calls follow the shape of the dose curve; as a rule, active = well fitted curve in the direction sought with a large enough effect; inconclusive = small, poorly fitted or top-dose-only effect, or another doubt; inactive = no such curve, though single readings can be large; an effect the other way counts as inactive or inconclusive. Potency is read from the fitted curve at half-maximal effect.

SMILES	TDP1 inh	Sfp inh	BAZ2B inh	JMJD2A Tudor inh	G9a inh	HP1b binding inh
COCC(=O)N1CCc2nc(-c3ccccc3)c3c(c2C1)CO[C@@H](C)C3	12%[12.3 µM]	-9%	x	x	x	x
Nc1cccc(S(=O)(=O)c2cccc(N)c2)c1	7%	11%	-3%	-6%	16%	22%
O=C(Cc1c[nH]c2ccccc12)NCc1ccco1	0%	8%	50µM*	-18%	u	8%
COC1=NC(=C(c2ccccc2)c2ccccc2)OC1=O	x	x	x	-10%	x	32%
NC(=S)N/N=C1\CCOc2ccc(F)cc21	6%	89µM*	-15%	-18%	x	15%
CCC[C@H]1NC(=O)[C@H](C)N(C)C(=O)C(C)(C)C(=O)C(C)NC(=O)[C@H](Cc2ccc(OC)cc2)N(C)C(=O)[C@H](C(C)C)N(C)C(=O)CNC(=O)[C@H](CC(C)C)N(C)C(=O)CNC(=O)[C@H]([C@@H](C)CC)OC(=O)[C@H]1C (some centres undefined)	0%	x	x	22µM*	x	-6%
CO[C@H]1COC(=O)[C@@H](Cc2ccccc2)NC(=O)[C@@H](C)COC(=O)C/C=C\[C@@H]1C	7%[21 µM]	22%	x	x	x	x
CC1(C)CC(=O)C(N=Nc2c(Cl)cc(Cl)cc2Cl)=C(O)C1	5%	-4%	u	50µM*	4%[59 µM]	-14%
O=C(/C=C/c1ccc2c(c1)OCO2)c1ccccn1	9%	32µM*	u	-34%	u	16%
Cc1ccc(C(=O)Nc2cccc(C(=O)O)c2)cc1S(=O)(=O)N1CCCC1	-3%[12.3 µM]	x	4%	-3%	13%[59 µM]	39%
COc1ccc(C(=O)NCCC(=O)NCc2cc(=O)n(C)c(=O)n2C)cc1	3%	-1%	-4%	0%	31%	48%
CCCc1cc(=O)oc2cc(C)c(CN3CCCC3)c(O)c12	x	u	13µM*	50µM*	89µM*	-14%
Cc1ccc(NC(=O)C2CCN(S(=O)(=O)c3cnc[nH]3)CC2)cc1C	5%	2%	-5%	-12%	2%	10%
Cc1cccc(CNC(=O)CCCN2C(=O)COc3ccc(C)cc32)c1	5%	x	-1%	-19%	10%[59 µM]	-3%
C(#Cc1ccccc1)C[N+]1(CC#Cc2ccccc2)CCCC1	1%	1%	2%	-15%	19%[59 µM]	0%
Cc1cccc(Cn2c(Cc3ccccc3)nc3ccccc32)c1	5%	56µM*	64%	48%	27%[59 µM]	62%
Cc1ccc(-n2c(=O)c3ccc(C(=O)NCc4ccccc4Cl)cc3n(Cc3ccccc3F)c2=O)cc1	0%	x	x	-14%	15%[59 µM]	18%
O=c1[nH]c(C(F)(F)C(F)(F)C(F)(F)F)no1	x	x	x	-14%	x	20%
O=C1CCC(C(=O)O)N1 (centres undefined)	x	22%	-2%	-22%	-10%[12.7 µM]	21%
COc1ccccc1C=NN=C(NN=Cc1ccccc1OC)NN=Cc1ccccc1OC	x	x	x	u	x	79µM*
CC(=O)N1c2ccccc2C2(O)N=C(C)SC12 (centres undefined)	-2%	-95%	u	5.6µM*	1.4µM*	u
CN(CC(=O)NCC1CCCCC1)CC(=O)Nc1ccc(F)cc1	2%	x	-5%	-14%	u	29%
CCCCn1c(N)c(N(CC(C)C)C(=O)Cn2c(=O)oc3ccccc32)c(=O)[nH]c1=O	-9%	x	5%	-13%	-27%	-14%
CN(C)CCCn1c2c(c(SCC(=O)Nc3cccc4ccccc34)nc1=O)CCCC2	-10%[0.505 µM]	x	3%	-5%	40µM*	19%
CCc1nn(CC(=O)N2CCC(C)CC2)c(=O)c2cccn12	1%	13%	-15%	-16%	2%	24%
SMILES	TDP1 inh	Sfp inh	BAZ2B inh	JMJD2A Tudor inh	G9a inh	HP1b binding inh
O=C(NCc1ccccc1)c1nc(S(=O)(=O)Cc2ccccc2)ncc1Cl	1%	u	-15%	-28%	-3%[0.501 µM]	12%
CC(=O)/C(=N\Nc1ccc(Cl)cc1Cl)Sc1nnc(-c2ccccc2)n1-c1ccccc1	-1%	4%	-3%	-12%	u	35%
CCNc1oc(-c2ccccc2F)nc1S(=O)(=O)c1ccccc1	3%	-9%	-21%	-9%	45µM*	16%
CCN(CC(=O)Nc1ccc(NC(C)=O)cc1)C(=O)/C=C/c1cn(-c2ccccc2)nc1-c1cccs1	x	x	-9%	-29%	32µM*	17%
COc1ccc(O)c(C(=O)c2cnn(-c3ccccn3)c2)c1	8%	10%	-35%	-30%	-1%	-20%
COc1cc(CN(C(=O)c2cccs2)C2CCS(=O)(=O)C2)cc(OC)c1OC (centres undefined)	1%	13%	-8%	-1%	-12%	29%
C=CC[C@@H]1[C@H](O)CC[C@@]2(C)[C@H]1CC[C@@H]1[C@@H]2CC[C@]2(C)C([C@H](C)CCCC(C)C)CC[C@@H]12 (some centres undefined)	4%	9%	x	x	38%[59 µM]	x
O=C(Nc1cccc(F)c1)C1CCN(S(=O)(=O)c2ccc3[nH]c4c(c3c2)CCCCC4)CC1	11%	x	-24%	u	-47%[59 µM]	-10%
Cc1ccc(C)c(/C=C/C(=O)c2ccccc(=O)c2O)c1	9%	u	56µM*	u	45µM*	-26%
Cc1ccc(C(=O)OC/C(O)=C(\C#N)c2nc3ccccc3[nH]2)cc1S(=O)(=O)N1CCOCC1	6%	11%	34%	-13%	-7%[59 µM]	38%
c1ccc(Nc2cccc(Nc3ccccc3)n2)cc1	12%	-4%	45µM*	56µM*	7.9µM*	u
S=C(NCCCc1cnc[nH]1)NCCCN(Cc1ccc(Cl)cc1)c1ncc(Br)cn1	x	x	x	50µM*	x	u
Cc1cccc(Cn2c(=O)n(Cc3ccc(C(=O)NC4CCN(Cc5ccccc5)CC4)cc3)c(=O)c3ccccc32)c1	4%	x	-2%	-4%	-2%[59 µM]	21%
CCOCCCNC(=S)NCCCNc1nc2c(C)c(C)ccc2cc1C#N	2%	u	-3%	-9%	56µM*	26%
C=CC[n+]1c(C)csc1Nc1ccc(C)cc1	5%	26%	32µM*	u	50µM*	u
